This is an account of results in PubChem BioAssay (NCI).

Common to all, as to assay: NCI-60 one-dose screen, 48 h (100 = growth as untreated, 0 = no growth, -100 = all killed)
One assay has as its system SR leukemia. To be noted: 10 µM unless noted.
The subject of a further assay is OVCAR-8 ovarian. Particulars: 10 µM unless noted.
Another assay relates to OVCAR-5 ovarian. To be noted: 10 µM unless noted.
The test system of another assay is SK-OV-3 ovarian. To be noted: 10 µM unless noted.
The test system of the next assay is IGROV1 ovarian. To be noted: 10 µM unless noted.
In a further assay the test system is OVCAR-3 ovarian. To be noted: 10 µM unless noted.
The test system of the next assay is HS 578T breast. Particulars: 10 µM unless noted.
For a further assay, the system named is NCI/ADR-RES ovarian. To be noted: 10 µM unless noted.
The subject of the next assay is T-47D breast. To be noted: 10 µM unless noted.
The subject of a further assay is BT-549 breast. Particulars: 10 µM unless noted.
Another assay concerns MDA-MB-435 melanoma. Particulars: 10 µM unless noted.
The test system of the next assay is SW-620 colon. To be noted: 10 µM unless noted.
The subject of the next assay is MCF7 breast. Particulars: 10 µM unless noted.
For the next assay, the system named is HCC-2998 colon. Particulars: 10 µM unless noted.
The test system of a further assay is KM12 colon. To be noted: 10 µM unless noted.
In another assay the test system is OVCAR-4 ovarian. Particulars: 10 µM.
Another assay has as its system HCT-116 colon. Particulars: 10 µM unless noted.

About 83,000 compounds went through this panel and 20% of them were active in at least one assay; those are over-represented in the sample as a whole.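 Interpretation: 100, growth as untreated; towards 0, rising growth inhibition; 0, no net growth; 0 to -100, cell death. Compounds scoring below 10 were considered active.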 A number with no mark means an inactive call. Active and inactive are the calls of the source.

For the molecule `Cc1ccc(NC(=S)/N=c2/n(-c3ccccc3)nc3n2CCN3C2=NCCN2)cc1`, the growth with SR leukemia was 112%; in the assay with OVCAR-8 ovarian, 105%; with OVCAR-5 ovarian it was 98.2%; in the assay on SK-OV-3 ovarian, 114%; in the assay with IGROV1 ovarian, 120%; with OVCAR-3 ovarian, 129%. In addition, the growth is 111% in the assay with HS 578T breast; 112% with NCI/ADR-RES ovarian; 92.2% in the assay with T-47D breast; -6.96% (active) in the assay on BT-549 breast; 105% in the assay on MDA-MB-435 melanoma; 97% in the assay on SW-620 colon. The growth in the assay on MCF7 breast was 94.6%; with HCC-2998 colon, 102%; in the assay with KM12 colon, 109%.

On to `O=C1CC(C(F)(F)F)Cc2nc3ccc(Br)cc3cc21` (stereo not drawn), for which the growth in the assay on SR leukemia was 75.2%; in the assay on OVCAR-8 ovarian, 95.7%; in the assay with OVCAR-5 ovarian, 87.2%; with OVCAR-4 ovarian, 74.6%; in the assay on SK-OV-3 ovarian, 85.7%; in the assay on IGROV1 ovarian it was 73.4%. Further, the growth is 94.2% in the assay on OVCAR-3 ovarian; 95.1% in the assay on NCI/ADR-RES ovarian; 62.9% in the assay with T-47D breast; 96.3% in the assay on BT-549 breast; 94.4% in the assay on MDA-MB-435 melanoma; 92.4% in the assay on SW-620 colon. In addition, the growth in the assay with MCF7 breast was 74.3%; in the assay on HCT-116 colon it was 73.9%; with HCC-2998 colon, 109%; in the assay with KM12 colon it was 64.4%.

In the case of `CCCCCCCCCN(CCCCCCCCC)C(C)C(=O)c1ccc2cc(Br)c3ccccc3c2c1` (stereo not drawn), the growth was 7.35% (active) with SR leukemia; 94% with OVCAR-8 ovarian; 80.4% with OVCAR-5 ovarian; 85.7% in the assay on OVCAR-4 ovarian; 90.8% in the assay with SK-OV-3 ovarian; 75.7% with IGROV1 ovarian. The growth was 79.8% in the assay with T-47D breast; 101% with BT-549 breast; 76.5% with MDA-MB-435 melanoma; 67% in the assay with SW-620 colon; 97.7% in the assay with MCF7 breast; 73.5% with HCT-116 colon. The growth in the assay with HCC-2998 colon is 47.7%; in the assay with KM12 colon, 81.4%.

With `C=C(C)[C@@H]1CC[C@]2(C)[C@H](CC[C@@H]3[C@@H]([C@@](C)(O)CCC=C(C)C)CC[C@]32C)[C@@]1(C)CCC(=O)N1CCN(C)CC1`, the growth with SR leukemia is 7.02% [100 µM] (active); in the assay on OVCAR-8 ovarian, -65.6% [100 µM] (active); in the assay on OVCAR-5 ovarian it was -93.3% [100 µM] (active); in the assay on SK-OV-3 ovarian, -83.4% [100 µM] (active); in the assay on IGROV1 ovarian, -82.5% [100 µM] (active); in the assay with OVCAR-3 ovarian it was -85.9% [100 µM] (active). Besides, the growth is -87% [100 µM] (active) with NCI/ADR-RES ovarian; -42.9% [100 µM] (active) in the assay with T-47D breast; -82.6% [100 µM] (active) with MDA-MB-435 melanoma; -75% [100 µM] (active) in the assay with SW-620 colon; -65.9% [100 µM] (active) with MCF7 breast; -85.7% [100 µM] (active) in the assay with HCT-116 colon. Moreover, the growth was -91.9% [100 µM] (active) in the assay on HCC-2998 colon and -83% [100 µM] (active) in the assay on KM12 colon.

`CCOc1cc(NC(=O)c2ccccc2)c(OCC)cc1N`: the growth in the assay on SR leukemia is 110%; in the assay on OVCAR-8 ovarian, 113%; in the assay with OVCAR-5 ovarian it was 113%; in the assay with SK-OV-3 ovarian, 114%; in the assay on IGROV1 ovarian it was 84.8%; with OVCAR-3 ovarian, 108%. Further, the growth in the assay with HS 578T breast is 100%; in the assay with NCI/ADR-RES ovarian, 111%; in the assay on T-47D breast it was 101%; with BT-549 breast, 130%; in the assay with MDA-MB-435 melanoma it was 107%; with SW-620 colon it was 109%. The figures for the growth in the assay on MCF7 breast, in the assay with HCT-116 colon and with HCC-2998 colon were 108%, 118% and 112%, respectively.

In the case of `CCOc1cc(/C=N\NC(=O)N/N=C/c2ccc(O)c(OCC)c2)ccc1O`, the growth in the assay with SR leukemia is 12.2%; in the assay with OVCAR-8 ovarian, 52%; in the assay on SK-OV-3 ovarian, 16.2%; in the assay on IGROV1 ovarian it was 59.4%; with OVCAR-3 ovarian it was -34.7% (active); in the assay on HS 578T breast it was -2.98% (active). In addition, the growth in the assay on NCI/ADR-RES ovarian is 51.6%; in the assay on T-47D breast it was 29.5%; in the assay on MDA-MB-435 melanoma it was -14.6% (active); in the assay with SW-620 colon, 20.9%; in the assay with MCF7 breast, 17.4%; in the assay with HCT-116 colon it was 24.8%. Also, the growth in the assay with HCC-2998 colon is 41%; in the assay on KM12 colon it was 21.2%.

On to `COC(=O)c1cc2c(=O)[nH]cc3c2c(n1)CCC3`, for which the growth in the assay with SR leukemia is 113%; with OVCAR-8 ovarian, 105%; in the assay with OVCAR-5 ovarian it was 99.8%; in the assay with OVCAR-4 ovarian, 103%; in the assay with SK-OV-3 ovarian, 100%; with OVCAR-3 ovarian, 99.1%. Besides, the growth in the assay on NCI/ADR-RES ovarian was 108%; in the assay with T-47D breast it was 91.9%; in the assay on BT-549 breast, 108%; in the assay on MDA-MB-435 melanoma, 119%; in the assay on MCF7 breast it was 94.1%; with HCT-116 colon, 106%. The growth in the assay with HCC-2998 colon is 88.4%; in the assay on KM12 colon, 106%.

`CS(=O)(=O)c1cccnn1`: the growth is 167% with SR leukemia; 106% in the assay on OVCAR-8 ovarian; 81.1% in the assay on OVCAR-5 ovarian; 80.9% in the assay on OVCAR-4 ovarian; 116% with SK-OV-3 ovarian; 78% in the assay on IGROV1 ovarian. The growth in the assay with OVCAR-3 ovarian was 103%; in the assay with HS 578T breast it was 89.2%; in the assay with NCI/ADR-RES ovarian, 96%; with T-47D breast, 95.2%; in the assay on MDA-MB-435 melanoma, 104%; in the assay on SW-620 colon it was 95.5%. For the same molecule, the growth in the assay with MCF7 breast was 94%; in the assay on HCT-116 colon, 96.5%; with HCC-2998 colon it was 110%; with KM12 colon, 106%.

`C=C(C)[C@@H]1CC[C@]2(C(=O)NCCNCCNCCN)CC[C@]3(C)[C@H](CC[C@@H]4[C@@]5(C)CC[C@H](O)C(C)(C)[C@@H]5CC[C@]43C)[C@@H]12`: the growth in the assay on SR leukemia was -4.72% [100 µM] (active); in the assay on OVCAR-8 ovarian it was -12.9% [100 µM] (active); in the assay on OVCAR-5 ovarian, -83.4% [100 µM] (active); in the assay with SK-OV-3 ovarian it was -14.2% [100 µM] (active); with OVCAR-3 ovarian, -66% [100 µM] (active); in the assay on HS 578T breast, -23.3% [100 µM] (active). The growth is -13.1% [100 µM] (active) in the assay with NCI/ADR-RES ovarian; -32.6% [100 µM] (active) with T-47D breast; -51.9% [100 µM] (active) in the assay on BT-549 breast; -89.2% [100 µM] (active) with MDA-MB-435 melanoma; -86.7% [100 µM] (active) with SW-620 colon; -60.5% [100 µM] (active) with MCF7 breast. In addition, the growth was -26.5% [100 µM] (active) in the assay with HCT-116 colon, -90.4% [100 µM] (active) in the assay on HCC-2998 colon and -52.2% [100 µM] (active) with KM12 colon.
